Assay outcomes from PubChem.
WRN helicase inh-1: WRN helicase (human) inhibition; Q14191; WRN helicase unwinding, fluorescent forked duplex, kinetic; Potency, µM (titrated, usually from 114 µM), inactives show top-dose activity change, negative = inhibition, most hits filed as inhibitors; 0.46% of 360,000 active; AID 651768; note: % is set by controls: 0 for no effect and ±100 for the full control effect; nearly all actives have a fitted effect of over 55% in size
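Primary qHTS, 1536-well format. 20 nM WRN + compound, 15 min RT; start with 100 nM forked fluorophore/quencher duplex, 2 mM ATP (final); kinetic read ex 525/em 598 nm.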
FEN1 inhibitor: blocks human flap endonuclease 1. Recombinant FEN1 flap cleavage, fluorescence, 15 min. 0.35% of 390,000 active. Potency, µM (doses to about 114 µM), inactives show top-dose activity change, negative = inhibition, hits mostly inhibitors. P39748. AID 588795; note: % is set by controls: 0 for no effect and ±100 for the full control effect; nearly all actives have a fitted effect of over 65% in size
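FEN1 at 10 nM preincubated with compounds 15 min at room temperature, then flap DNA substrate added at 50 nM final. Signal read at 0 and 15 min; concentration-response fitted with four-parameter Hill equation.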
BLM helicase inh-1: Bloom syndrome helicase (human) inhibition | Potency, µM (doses to about 56.1 µM), for the others: at the highest dose activity change, negative = inhibition, actives largely listed as inhibitors | P54132 | AID 2528 | 0.2% of 350,000 active | recombinant BLM DNA unwinding, fluorescence dequenching;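 note: plate controls were vehicle for no effect and no enzyme for full effect; nearly all actives have a fitted effect of over 35% in size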
APE1 inh: APE1 (human) endonuclease inhibition | Potency, µM (series often up to 65.8 µM), for inactives: top-dose activity change, negative = inhibition, hits mostly inhibitors | 0.35% of 350,000 active | P27695 | AID 2517 | recombinant APE1, TAMRA/BHQ-2 abasic DNA cleavage fluorescence;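 note: plate controls were vehicle for no effect and reference inhibitor for full effect; nearly all actives have a fitted effect of over 55% in size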
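APE1 at 0.75 nM final was preincubated with compound 15 min at room temperature, then 50 nM double-stranded THF abasic-site substrate (5'-TAMRA/3'-BHQ-2) was added. Fluorescence (ex 525/em 598 nm) was read kinetically; third-minus-first read gave activity.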
RECQ1 helicase: blocks DNA unwinding by human RECQ1; P46063; RECQ1 DNA unwinding, red fluorescence kinetic read; Potency, µM (series often up to 57.3 µM), inactives show at the top dose activity, negative = inhibition, hits mostly inhibitors; 0.54% of 240,000 active; AID 2549;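 note: plate controls were vehicle for no effect and no enzyme for full effect; nearly all actives have a fitted effect of over 30% in size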
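RECQ1T1 50 nM; forked duplex (20 bp + 30-nt ss tails) 200 nM, ATP 2 mM final; pH 8.0, 2 mM MgCl2, 2.5 ug/ml poly(dI-dC); 15 min compound preincubation; discontinuous kinetic read over 2 h at RT.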
WRN helicase inh-2: confirmation of human WRN helicase inhibitors. shares compounds with WRN helicase inh-1. WRN helicase DNA unwinding, fluorescence kinetic. 63% of 610 active. Potency, µM (highest dose often 57.1 µM), for the others: at the highest dose activity, negative = inhibition, hits mostly inhibitors; note: nearly all actives have a fitted effect of over 65% in size
TO DNA binding: counter-screen for WRN helicase inhibitors: DNA binding; shares compounds with WRN helicase inh-1; thiazole orange DNA binding displacement, fluorescence; Potency, µM (titrated, usually from 57.1 µM), without a hit: at the highest dose activity change, negative = inhibition, hits mostly inhibitors; 10% of 610 active;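 note: drop in dye fluorescence marks compound binding to DNA; % is set by controls: 0 for no effect and ±100 for the full control effect; nearly all actives have a fitted effect of over 60% in size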
BLM helicase inh-2: counter-screen for WRN helicase inhibitors: human BLM helicase inhibition; shares compounds with WRN helicase inh-1; Potency, µM (top dose mostly 57.1 µM), for inactives: at the top dose activity change, negative = inhibition, hits mostly inhibitors; 60% of 610 active; Recombinant BLM helicase DNA unwinding, red fluorescence; note: nearly all actives have a fitted effect of over 60% in size
An asterisk follows results filed as active; i = inactive; ? = inconclusive; . = no result given; [ ] = dose if it differs, or a comment. Compounds with a hit are over-represented: about 0.87% of the library has one in this group of screens. Calls come from the whole dose curve; as a rule, active = well fitted curve in the direction sought with a large enough effect; inconclusive = small, poorly fitted or top-dose-only effect, or another doubt; inactive = no such curve, though single readings can be large; an effect the other way counts as inactive or inconclusive. Potency is the fitted concentration of half-maximal effect.

SMILES | WRN helicase inh-1 | FEN1 inhibitor | BLM helicase inh-1 | APE1 inh | RECQ1 helicase | WRN helicase inh-2 | TO DNA binding | BLM helicase inh-2
CN1/C(=C/c2cccc[n+]2CCO)Sc2ccccc21 | 0% | -1% | -2% | 6% | . | . | . | .
C=C1C=C(C(F)F)n2ncc(C(=O)Nc3ccc(C(C)CC)cc3)c2N1 (centres undefined) | . | . | . | 40% | . | . | . | .
Cc1ccc(-c2nn3cnnc3s2)cc1NC(=O)c1ccc(-c2cccc(Cl)c2)o1 | . | . | . | . | . | ? | 163% | ?
CCOC(=O)C1=C(C)N=c2s/c(=C/c3ccc(OCC(=O)O)c(OC)c3)c(=O)n2C1c1ccc(Cl)cc1 (centres undefined) | 28µM* | 50µM* | . | . | . | 12µM* | 465% | 7.6µM*
O=c1c(C(c2ccc(O)cc2)c2c(O)nc3n(c2=O)CCCS3)c(O)nc2n1CCCS2 | ? | 8% | -9% | ? | ? | ? | -3% | 19µM*
CCOc1ccc(/C=C/c2nc(C#N)c(NC3CCCCC3)o2)cc1 | . | 4% | -3% | . | . | . | . | .
O=C1C=C(c2ccccc2)C(=O)N1Nc1ccccc1 | ? | 0% | -4% | 5% | i | -6% | -4% | -19%
CCc1ccc2c(c1)C(NC(C)=O)C(=O)N2CCN1CCOCC1 (centres undefined) | 45µM* | ? | -12% | -28% | . | ? | -5% | 19µM*
CC1CCCC(C)N1C(=O)COC(=O)c1cc([N+](=O)[O-])ccc1N1CCOCC1 (centres undefined) | 1% | 3% | . | 28% | . | . | . | .
O=C1c2cccc3cccc(c23)C(=O)N1OS(=O)(=O)c1ccccc1 | 5%[11.6 µM] | ? | 2% | -3% | -1% | . | . | .
Cc1cc(N/N=C/c2ccccc2O)c2ccccc2n1 | -18% | ? | 56% | -32% | . | . | . | .
CCCCC(=O)N1C(C)CCC1C (centres undefined) | 4% | . | . | . | . | . | . | .
COC(=O)C(Cc1c[nH]c2ccccc12)NC(=O)c1cc(-c2ccc(OC)c(OC)c2)oc1C (centres undefined) | 89µM* | 79µM* | -3% | -11% | -7% | -25% | 8% | -19%
C=CCOC(=O)c1cc(-c2ccc(/C=C3\C(=O)NC(=O)C(C#N)=C3C)o2)ccc1Cl | 11µM* | 79µM* | ? | ? | ? | 15µM* | ? | 6.8µM*
O=C(Nc1cc(SCC(O)CO)cc([N+](=O)[O-])c1)c1ccc(-n2cnnn2)cc1 (centres undefined) | ? | -20% | -12% | 0% | 0% | ? | -27% | ?
O=[N+]([O-])c1ccccc1/C=N/n1c(-c2cccnc2)n[nH]c1=S | -27% | -5% | -2% | 0% | 8% | . | . | .
O=C1C[C@H](c2ccccc2)Oc2cc(O)cc(O)c21 | . | . | -4% | -3% | -8% | . | . | .
CCC[n+]1c2ccccc2cc2ccccc21 | ? | ? | -7% | 38% | . | 3µM* | 1.7µM* | 7.6µM*
CC(CCc1ccco1)NC(=O)c1cccc2c1C(=O)N(C1CCCCC1)C2 (centres undefined) | -2% | -3% | -7% | 5% | -4% | . | . | .
O=C1C(Cl)=C(NCCc2ccccc2)C(=O)c2ccccc21 | 28µM* | ? | . | . | . | ? | -20% | 17µM*
COc1cc(/C=N/N=C2/SCC(=O)N2c2ccc(O)cc2)ccc1O | 79µM* | -2% | -9% | 8% | -5% | -8% | 32% | -14%
CCOC(=O)c1ccc(NC(=O)CC2C(=O)N(c3ccccc3)C(=O)N2C2CCCCC2)cc1 (centres undefined) | . | 17% | -9% | . | . | . | . | .
Cc1ccc(N2C(=O)/C(=C/c3ccco3)SC2=S)cc1 | -13% | -5% | -11% | ? | -12% | . | . | .
O=C1COc2ccc(C(=O)COC(=O)c3ccc4ccccc4n3)cc2N1 | ? | -23% | ? | 13% | -17% | 14µM* | 11% | 8.6µM*
O=[N+]([O-])c1cc2c(c3cccnc13)COCO2 | ? | -8% | . | . | . | ? | -29% | 15µM*
SMILES | WRN helicase inh-1 | FEN1 inhibitor | BLM helicase inh-1 | APE1 inh | RECQ1 helicase | WRN helicase inh-2 | TO DNA binding | BLM helicase inh-2
O=C(CCCN1C(=O)C(c2ccccc2)Oc2cccnc21)Nc1ccc(Br)cc1F (centres undefined) | . | 9% | -1% | . | . | . | . | .
Cc1ccc(-c2csc(NS(=O)(=O)c3cccc(F)c3)n2)o1 | 32µM* | -23% | . | -2% | . | 24µM* | -29% | ?
COc1cc(/C=C2\SC(=S)N(NC(=O)c3cccc(O)c3)C2=O)ccc1O | 32µM* | ? | -17% | 17% | . | 22µM* | 3.8µM* | 22µM*
O=C(CCSCCC(=O)NCc1ccco1)NCc1ccco1 | 13µM* | 7% | -5% | ? | -4% | 22µM* | -13% | 17µM*
Cc1cc(NS(=O)(=O)c2ccc(NS(=O)(=O)c3ccc(Br)cc3)cc2)no1 | ? | 0% | -3% | 3% | . | . | . | .
Cc1ccc(-c2cc(C(=O)O)c3cc(Br)ccc3n2)o1 | 35µM* | -14% | 3% | -3% | ? | 15µM* | -10% | ?
Cc1nnc(-c2cccc(Br)c2)c2cn(-c3cccc(Br)c3)nc12 | 25µM* | ? | -6% | 0% | 7% | ? | 17% | 9.6µM*
